# Test results as given in PubChem BioAssay AID2330 (Broad Institute, 2010).
# The campaign covered roughly 37,000 compounds. About 2,800 (7.6%) were called active. Not shown: some 1% with an inconclusive outcome. Many of the other results were omitted from the sample, so actives are more common in it than they were. Unmarked numbers belong to inactive results. No stated cut-off is given here; in the data, active means inhibition above about 80%; inconclusive means no clear call, values can overlap the other calls; inactive means below that.
# Test: NOMO-1 AML cell viability reduction, primary screen, STK33 inhibitor project, CellTiter-Glo luminescence (AID 2330)
# Conditions: NOMO-1 AML viability, 72 h, active compounds read high, concentration not given here
row,Structure (SMILES),inhibition
1,OC(c1nc2ccccc2[nH]1)C(O)C(O)C(O)c1nc2ccccc2[nH]1 (stereo not given),-2.04%
2,C[C@H](CO)N1C[C@H](C)[C@H](CN(C)S(C)(=O)=O)Oc2ccc(NC(=O)Nc3ccc(F)cc3)cc2C1=O,14.7%
3,COc1ccc(NC(=O)Nc2ccc3c(c2)CC(=O)N([C@@H](C)CO)C[C@@H](C)[C@@H](CN(C)Cc2ccc(C(F)(F)F)cc2)O3)cc1,101% (active)
4,C[C@H](CO)N1C[C@H](C)[C@H](CN(C)Cc2ccc(C(F)(F)F)cc2)Oc2ccc(NS(C)(=O)=O)cc2C1=O,3.14%
5,COc1cc(O)cc(C)c1C(=O)OC1C(CO)OC(n2ccc(=O)[nH]c2=O)C1OC(C)=O (stereo not given),6.97%
6,C[C@@H]1CN([C@H](C)CO)C(=O)c2cccc(NC(=O)NC3CCCCC3)c2O[C@H]1CN(C)Cc1ccc(C(F)(F)F)cc1,101% (active)
7,COc1ccc(CN(C)C[C@@H]2Oc3ccc(NC(=O)NC(C)C)cc3C(=O)N([C@@H](C)CO)C[C@H]2C)cc1,11.8%
8,COc1ccc(NC(=S)NCc2cc(C)n(C)n2)cc1OC,6.06%
9,C[C@@H]1CN([C@H](C)CO)C(=O)Cc2cc(NC(=O)Cc3ccccc3)ccc2O[C@@H]1CN(C)Cc1ccccc1,-13.8%
10,CC(C)NC(=O)Nc1cccc2c1O[C@@H](CN(C)S(=O)(=O)c1ccc(F)cc1)[C@@H](C)CN([C@H](C)CO)C2=O,-7.11%
11,CC(C)(C)c1ccc(OCC(=O)Nc2cccc(NC(=O)c3ccccc3)c2)cc1,25.3%
12,S=c1nc2c(cnn2-c2ccccc2)c(Nc2ccccc2)[nH]1,12%
13,CN1CCN(CC(=O)Nc2sc3c(c2C#N)CCC(C(C)(C)C)C3)CC1 (stereo not given),115% (active)
14,CC(=O)Nc1ccc(Nc2c3c4c(cccc4[nH]c2=O)C(=O)c2ccccc2-3)cc1,115% (active)
15,Cc1ccc(OCc2n[nH]c(=S)n2C2CCCCC2)c2c1CCC2,111% (active)
16,O=C(/C=C/c1ccccc1)NCCCCNCCCNC(=O)/C=C/c1ccccc1,11.1%
17,C[C@H](CO)N1C[C@H](C)[C@H](CN(C)CC2CCCCC2)Oc2ccc(NC(=O)CCCCCC(=O)Nc3ccccc3N)cc2CC1=O,141% (active)
18,Cc1ccc(-c2nc(S(=O)(=O)c3ccc(Br)cc3)c(SCC(N)=O)o2)cc1,11.1%
19,Cc1ccc(S(=O)(=O)Nc2ccc3c(c2)C(=O)N([C@@H](C)CO)C[C@@H](C)[C@H](CN(C)Cc2ccc(C(=O)O)cc2)O3)cc1,2.99%
20,C[C@H](CO)N1C[C@H](C)[C@@H](CN(C)C(=O)Nc2ccccc2)Oc2c(NC(=O)CCCCCC(=O)Nc3ccccc3N)cccc2C1=O,21.7%

row,Structure (SMILES),inhibition
1,O=C(CSc1nnc(-c2ccccc2)n1-c1ccc(Cl)cc1)Nc1ccc(Cl)cc1,83.3% (active)
2,C[C@@H]1CN([C@@H](C)CO)C(=O)c2cccc(NC(=O)Nc3ccc(F)cc3)c2O[C@@H]1CN(C)C(=O)Nc1ccccc1,35.8%
3,Cc1c(C(=O)N2CCOCC2)[nH]c2ccc(OCc3ccccc3)cc12,34.1%
4,C[C@@H]1CN([C@H](C)CO)C(=O)c2cccc(NC(=O)CCCCCC(=O)Nc3ccccc3N)c2O[C@H]1CN(C)CC1CCCCC1,139% (active)
5,Cc1ccc(S(=O)(=O)Nc2cccc3c2O[C@@H](CN(C)S(=O)(=O)c2ccc(C)cc2)[C@H](C)CN([C@@H](C)CO)C3=O)cc1,4.36%
6,Cc1cc(C(=O)Nc2cccc3c2O[C@@H](CN(C)C(=O)Nc2ccc4c(c2)OCO4)[C@H](C)CN([C@@H](C)CO)C3=O)n(C)n1,11.4%
7,Cc1ccc(S(=O)(=O)Nc2ccc3c(c2)C(=O)N([C@@H](C)CO)C[C@@H](C)[C@@H](CN(C)Cc2ccncc2)O3)cc1,22.8%
8,COc1ccc(CN(C)C[C@@H]2Oc3ccc(NC(=O)Nc4ccc5c(c4)OCO5)cc3CC(=O)N([C@H](C)CO)C[C@H]2C)cc1,8.79%
9,CC(=O)Nc1ccc(NC(=O)CC2C(=O)Nc3ccccc3N2C(C)=O)cc1 (stereo not given),-5.07%
10,Nc1nnc(SCCN2C(=O)c3ccccc3S2(=O)=O)s1,32.8%
11,O=C(CS(=O)(=O)Cc1ccccc1)Nc1cccnc1,4.64%
12,COc1ccc(S(=O)(=O)N(C)C[C@@H]2Oc3ccc(NC(=O)Cc4cn(C)c5ccccc45)cc3C(=O)N([C@H](C)CO)C[C@H]2C)cc1,3.23%
13,O=C(CSc1ncnc2sc3c(c12)CCCC3)Nc1ccc(F)c(Cl)c1,-1.63%
14,C[C@H](CO)N1C[C@H](C)[C@@H](CN(C)Cc2ccccc2)Oc2c(NC(=O)CCCCCC(=O)Nc3ccccc3N)cccc2C1=O,126% (active)
15,COc1ccc(C(C)=O)cc1CSc1nnc(-c2ccc(Br)cc2)n1-c1ccccc1,15.8%
16,COc1ccc(NC(=O)Nc2ccc3c(c2)CC(=O)N([C@H](C)CO)C[C@H](C)[C@H](CN(C)S(=O)(=O)c2ccc(OC)cc2)O3)cc1,23.1%
17,Cc1noc(C)c1S(=O)(=O)Nc1ccc2c(c1)C(=O)N([C@@H](C)CO)C[C@@H](C)[C@H](CN(C)C(=O)Nc1cccc3ccccc13)O2,7.46%
18,CS(=O)(=O)N(CC(=O)Nc1ccc(F)c(F)c1)c1ccccc1F,-8.09%
19,CC1CCCCC1NC(=O)CSc1nnc(N)s1 (stereo not given),13.1%
20,O=C(Nc1ccccc1)C(=S)Nc1ccccc1,38.4%

row,Structure (SMILES),inhibition
1,NC(CC(=O)Nc1ccc(Cl)cc1)C(=O)O (stereo not given),16.1%
2,NC(=O)c1c(NC(=O)c2cnn3c(C(F)F)cc(-c4ccccc4)nc23)sc2c1CCCC2,112% (active)
3,C[C@@H]1CN([C@H](C)CO)C(=O)c2cc(NC(=O)CCCCCC(=O)Nc3ccccc3N)ccc2O[C@@H]1CN(C)S(=O)(=O)c1ccc(Cl)cc1,53.5%
4,Cc1noc(C)c1NC(=O)N(C)C[C@H]1Oc2ccc(NC(=O)Nc3ccc(C(F)(F)F)cc3)cc2CC(=O)N([C@@H](C)CO)C[C@@H]1C,8.18%
5,O=C(CC1SC(=NC2CC3C=CC2C3)NC1=O)Nc1ccccc1Cl (stereo not given),8.48%
6,Cc1cc(=O)[nH]c(SCc2cn3c(C)cc(C)nc3n2)n1,-6.02%
7,CC(C)NC(=O)Nc1ccc2c(c1)CC(=O)N([C@H](C)CO)C[C@@H](C)[C@@H](CN(C)Cc1ccc(C(=O)Nc3ccccc3N)cc1)O2,60.7%
8,C[C@@H]1CN([C@@H](C)CO)C(=O)Cc2cc(NC(=O)Nc3ccc4c(c3)OCO4)ccc2O[C@@H]1CN(C)S(=O)(=O)c1ccc(Cl)cc1,30.8%
9,Cc1nnc(SCc2ccc(C(=O)c3ccc(Cl)cc3)o2)n1-c1ccccc1,-16.2%
10,Cc1ccc(S(=O)(=O)N(C)C[C@H]2Oc3ccc(NS(C)(=O)=O)cc3CC(=O)N([C@@H](C)CO)C[C@H]2C)cc1,1.2%
11,C[C@H](CO)N1C[C@H](C)[C@H](CN(C)Cc2ccc(C(=O)Nc3ccccc3N)cc2)Oc2ccc(NC(=O)Nc3ccccc3)cc2CC1=O,141% (active)
12,Nc1nnc(SCC(=O)Nc2ccc(Cl)cc2O)s1,14.9%
13,COc1ccc(CCCOC(Cn2ccnc2)c2ccc(OC)cc2)cc1 (stereo not given),114% (active)
14,C[C@H]1CN([C@@H](C)CO)C(=O)Cc2cc(NS(=O)(=O)c3ccc(F)cc3)ccc2O[C@H]1CN(C)Cc1ccc(C(F)(F)F)cc1,34.1%
15,CC(=O)Oc1ccc(N(C(C)=O)S(=O)(=O)c2ccc(Cl)cc2)cc1,42.4%
16,C[C@H]1CN([C@@H](C)CO)C(=O)c2cc(NC(=O)Cc3cn(C)c4ccccc34)ccc2O[C@H]1CN(C)Cc1ccc(Cl)c(Cl)c1,84% (active)
17,C=CCn1c(=O)c(C(=O)NCc2ccccn2)c(O)c2ccccc21,-12.4%
18,COc1cccc(-c2cc(C(F)(F)F)n3nc(C(=O)NCc4ccccn4)cc3n2)c1,12.5%
19,C[C@@H]1CN([C@H](C)CO)C(=O)Cc2cc(NC(=O)Nc3ccc4c(c3)OCO4)ccc2O[C@H]1CN(C)Cc1ccc(C(=O)O)cc1,20.5%
20,Cn1c(Cc2csc(N)n2)nnc1SC/C=C/c1ccccc1,23.5%
